Rows were chosen to be rich in hits. Some 7% of all compounds tested hit in one or more screens of this group.
D3 antag: qHTS of D3 Dopamine Receptor Antagonist: qHTS. D3R cells, DiscoveRx beta-arrestin luminescence, antagonist mode; hits give low values. 360,000 compounds, 2.5% hits. D(3) dopamine receptor (Homo sapiens), P35462. max response, negative = inhibition, %; in the data active = max response below about -50%; inconclusive = no clear call, values can overlap the other calls
Target sequence (P35462 whole entry, looked up): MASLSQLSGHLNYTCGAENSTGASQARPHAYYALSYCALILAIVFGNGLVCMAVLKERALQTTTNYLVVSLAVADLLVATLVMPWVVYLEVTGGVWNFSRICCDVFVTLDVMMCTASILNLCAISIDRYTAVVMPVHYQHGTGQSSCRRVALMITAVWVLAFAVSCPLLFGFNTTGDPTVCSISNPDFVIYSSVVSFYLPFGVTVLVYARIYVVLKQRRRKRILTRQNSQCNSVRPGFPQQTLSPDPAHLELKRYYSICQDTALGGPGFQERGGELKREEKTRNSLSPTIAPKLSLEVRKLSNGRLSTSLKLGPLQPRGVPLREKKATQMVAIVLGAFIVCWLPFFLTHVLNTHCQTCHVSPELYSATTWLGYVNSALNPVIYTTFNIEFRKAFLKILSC
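Cells plated overnight at 1500 cells/well, then exposed to library compounds with dopamine controls for 90 minutes at 37 degrees C. DiscoveRx reagent added for 30–60 minutes at room temperature; luminescence read, quantitative HTS format.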
Integrin act MD: qHTS for Activators of Integrin-Mediated Alleviation for Muscular Dystrophy. alpha7betagal myoblasts, beta-gal FDG fluorescence, 48 h. Potency, µM (titrated, usually from 38.3 µM), usual class: activators. 350,000 compounds, 0.064% hits; also: nearly all actives have a fitted effect of over 60% in size
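Alpha7betagal+/- myoblasts (passage 13) were plated 16-24 hr, then exposed to compounds (1:260 dilution of DMSO stock) for 48 hours at 37C. After MPER lysis, β-galactosidase reporter activity was read as FDG fluorescence (ex 480/em 540) after 30 minutes.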
ATXN2 expr inh: Primary qHTS for Inhibitors of ATXN expression. Potency, µM (titrated, usually from 57 µM), actives largely listed as inhibitors. AID 1745845, 2022. 360,000 compounds, 0.72% hits. HEK-293 ATXN2-luciferase reporter, luminescence, 24 h; also: nearly all actives have a fitted effect of over 55% in size
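qHTS (up to 57 uM final) was run with 24 h compound exposure of reporter cells at 37 °C. Each well was multiplexed: SteadyGlo luminescence measured ATXN2-luciferase expression after a fluorogenic Gly-Phe-AFC viability readout (25 uM final).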
S2 tox: Viability Counterscreen for Primary qHTS for Inhibitors of ATXN expression; S2 cells (HEK-293 line with an ATXN2-luciferase reporter) viability, CellTiter-Fluor protease fluorescence, 24 h; Potency, µM (doses to about 56.7 µM), hits mostly cytotoxic; 400,000 compounds, 0.49% hits; also: nearly all actives have a fitted effect of over 40% in size
D3 ag: qHTS of D3 Dopamine Receptor Agonist: qHTS. D(3) dopamine receptor (Homo sapiens), P35462. D3R DiscoveRx beta-arrestin cells, luminescence, 90 min. max activation, %. 410,000 compounds, 0.58% hits. AID 652048, 2013; in the data active = max activation above about 30%
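Agonist-mode cell screen: cells plated at 1500/well and incubated overnight at 37 °C, then exposed to library compounds for 90 min at 37 °C. Detection reagent was added for 30–60 min at room temperature, and luminescence was read.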
IL-1B inflam inh: qHTS for Inhibitors of Inflammasome Signaling: IL-1-beta AlphaLISA Primary Screen. THP-1 LPS/ATP IL-1B secretion, AlphaLISA, 16 h; hits give low values. activity change, % at 57.5 µM. 360,000 compounds, 4.7% hits; in the data active = activity change below about -50%; inconclusive = mostly about -30% to -49%
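THP-1 cells pretreated 1 hr with compounds (up to 57.5 uM final), then stimulated with LPS (250 ng/mL final) plus ATP (1.25 mM final); secreted IL-1B measured by AlphaLISA after 16 hr, decreased signal indicating inhibition.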
Large screens that a line does not name were inactive. Unless noted, calls follow the shape of the dose curve; as a rule, active = well fitted curve in the direction sought with a large enough effect; inconclusive = small, poorly fitted or top-dose-only effect, or another doubt; inactive = no such curve, though single readings can be large; an effect the other way counts as inactive or inconclusive.

Cc1cc([N+](=O)[O-])ccc1NC(=S)NC(=O)Cc1ccccc1	D3 antag -61
Cc1ccc(S(=O)(=O)Nc2cccc3cccnc23)cc1	D3 antag -80.6, ATXN2 expr inh 5.62µM, S2 tox inconclusive, IL-1B inflam inh -97.5
c1ccc(-c2sc3ccccc3c2-c2ccc(OCCN3CCCCC3)cc2)cc1	none
CNc1sc(C(=O)c2ccccc2F)c(N)c1-c1nc2ccccc2s1	D3 antag -52.5 (no result: ATXN2 expr inh, S2 tox)
CCOC(=O)c1c(C)nn(-c2ccc(NC(=O)c3cccs3)cc2)c1C	Integrin act MD inconclusive, ATXN2 expr inh 28µM, IL-1B inflam inh -96
NC(N)=NC(N)=Nc1ccc(O)cc1	none (no result: ATXN2 expr inh)
CC(=O)c1cccc(Nc2cc(C)nc3c(C)cccc23)c1	S2 tox inconclusive, IL-1B inflam inh -75
O=C(CN1CCCC1)Nc1ccccc1Cl	D3 antag inconclusive
CNC(=O)c1cc(Oc2ccc(NC(=O)Nc3cc(C(C)(C)C)nn3-c3ccc4ncccc4c3)c(F)c2)ccn1	ATXN2 expr inh 1.4µM (no result: D3 antag, Integrin act MD, S2 tox, D3 ag, IL-1B inflam inh)
Cc1ccc(NC(=S)N(CCCN2CCCC2)Cc2cccn2Cc2ccc(Cl)cc2)cc1Cl	ATXN2 expr inh inconclusive, S2 tox inconclusive, IL-1B inflam inh -53
CC(C)CNC(=O)C1(C)CCCN1C(=O)c1ccncc1 (stereo not drawn)	D3 ag 89 (no result: Integrin act MD)
O=C(NCCN1CCOCC1)C(=O)NCc1ccco1	none
COc1ccc(C(N)c2nccc3cc(OC)c(OC)cc23)cc1OC (stereo not drawn)	IL-1B inflam inh -83
O=C(NCc1cccnc1)c1cccc(OC2CCN(Cc3ccc(CO)o3)CC2)c1	none
CCOC(=O)C1CCCN(CCC(=O)Nc2ccccc2)C1 (stereo not drawn)	none
O=C(/C=C\c1ccccc1)NCC(=O)N/N=C/c1ccc(O)cc1O	ATXN2 expr inh 18µM
COc1ccccc1N1CCN(C(=O)c2cc3c(C)nc4ccccc4c3o2)CC1	ATXN2 expr inh 20µM, S2 tox inconclusive
Cc1nc([N+](=O)[O-])c(Br)n1Cc1ccccc1	D3 antag inconclusive, ATXN2 expr inh inconclusive, S2 tox inconclusive
COc1ccc(NS(=O)(=O)c2cc([N+](=O)[O-])ccc2N/N=C\c2c(C)[nH]c3ccccc23)cc1	S2 tox inconclusive
CCOc1cc(/C=C2\C(=O)N(Cc3ccco3)C(C)=C2C(=O)OC)ccc1O	D3 antag inconclusive, IL-1B inflam inh -104.6
O=S(Cc1ccccc1)c1ccccc1 (stereo not drawn)	none
COC(=O)[C@H](CCSC)NC(=O)c1cc2c(cn1)[nH]c1ccccc12	IL-1B inflam inh -80
CC(=O)c1c(C)[nH]c(C(=O)OCC(=O)N(C)c2c(N)n(Cc3ccccc3)c(=O)[nH]c2=O)c1C	none
COC(=O)CCNC(=O)Cc1ccc(S(=O)(=O)N2CCCCC2)s1	none
COC(=O)C1=C(C(=O)OC)SC2(S1)C(C(=O)OC)=C(C(=O)OC)SC1=C2c2cccc(C)c2NC1(C)C	none
CCOc1cccc(C(=O)N/N=C/c2coc3ccccc3c2=O)c1	none
COc1ccc(C)cc1NC(=O)C1CC(=O)N(CCc2ccccc2)C1 (stereo not drawn)	D3 ag 40
CN1C(c2ccccc2)=NO[C@]1(C)c1ccccc1	S2 tox inconclusive
C=CCOC(=O)C1=C(C)NC(C)=C(C(=O)OCC=C)C1/C=C/c1ccccc1	IL-1B inflam inh -68.8
CCOc1cc(CNc2ccccc2)cc(Br)c1OCC(=O)NC(C)(C)C	ATXN2 expr inh inconclusive, IL-1B inflam inh -87
Cc1c(Cl)ccc2c(C(O)CBr)cc(-c3ccccc3)nc12 (stereo not drawn)	IL-1B inflam inh -86
CC(O)(c1cccnc1)c1nc(/C=C/c2ccccc2)cs1 (stereo not drawn)	none (no result: Integrin act MD)
CCOc1c(Cl)cc(CNc2ccc(N3CCCC3)cc2)cc1OC	D3 antag inconclusive, IL-1B inflam inh -72
COc1ccc(Cl)cc1NC(=O)c1cnccn1	Integrin act MD inconclusive (no result: ATXN2 expr inh)
Cc1ccn2c(CC(C)(C)C)c(-c3ccc(F)cc3)nc2c1	ATXN2 expr inh inconclusive, S2 tox 25.1µM
Clc1ccc(C2=C3CCCCn4c(-c5ccccc5)c[n+](c43)C2)cc1	S2 tox inconclusive
Cc1ccc(CCC(=O)Nc2ccc([N+](=O)[O-])cc2)o1	IL-1B inflam inh -74
O=C(NCCCN1CCCC1)C1CCN(C(=O)c2cc3sccc3n2Cc2ccc(F)cc2)CC1	D3 antag -52
Cc1cc(C)c(S(=O)(=O)Nc2nnc(C3CCCCC3)s2)c(C)c1	none
CCOC(=O)c1ccc(S(=O)(=O)NNC(=O)c2cccc(N(C)C)c2)cc1	IL-1B inflam inh -141 (no result: ATXN2 expr inh)
OC1(c2ccc(F)cc2)CCN(Cc2nnnn2Cc2cccs2)CC1	D3 antag -86
Cc1cc(C)c(CN2CCC(N3CCC(C(=O)NCC4CCCO4)CC3)CC2)cc1C (stereo not drawn)	none
Cc1ccc(S(=O)(=O)N2CCOCC2)cc1C(=O)OCC(=O)N1CCCC1=O	none
CCc1ccc2n(-c3ccc(OC)cc3)c([S-])c(C(=O)Nc3cc(C)cc(C)c3)[n+]2c1	none
COc1cccc(-c2nc3n(n2)CCc2ccccc2-3)c1	none (no result: ATXN2 expr inh)
Cc1onc(-c2ccccc2)c1C(=O)NC(=S)Nc1sc2c(c1C#N)CCC(C)C2 (stereo not drawn)	D3 ag 35
COc1ccccc1OCCCCN1CCCCC1	D3 antag inconclusive (no result: ATXN2 expr inh, S2 tox)
C=C(CC[C@@H](O)C(C)(C)O)[C@H]1CC[C@]2(C)[C@@H]1CCC1[C@@]3(C)CCC(=O)C(C)(C)C3CC[C@]12C (stereo partly drawn)	D3 ag 42.8
Cc1nc2c(OCCC3CCCCC3)cccn2c1N(C)C(=O)CCC1CCCC1	D3 antag -67, ATXN2 expr inh inconclusive, S2 tox inconclusive, IL-1B inflam inh -53 (no result: Integrin act MD)
O=C(NC1CC2CCCC(C1)N2Cc1ccccc1)c1cccc(F)c1 (stereo not drawn)	D3 antag -106, S2 tox inconclusive (no result: ATXN2 expr inh)
COc1ccc(OC)c(CCNC(=O)c2ccc(CS(=O)Cc3ccc(Cl)cc3)o2)c1 (stereo not drawn)	IL-1B inflam inh inconclusive

Screening results (PubChem)
